# Like-named read-outs stand apart in the source and are kept apart here.
# Legend:
# Conditions in all cases: n = 1
# DAPK2 = system: DAPK2
# DAPK3 = system: DAPK3
# DCAMKL1 = system: T1, DCAMKL1
# T1 construct: gene DCLK1
# DCAMKL2 = system: T2, DCAMKL2
# T2 construct: gene DCLK2
# DCAMKL3 = system: T3, DCAMKL3
# T3 construct: gene DCLK3
# DDR1 = system: DDR1
# DDR2 = system: DDR2
# DLK = system: T4, DLK
# T4 construct: gene MAP3K12
# DMPK2 = system: T5, DMPK2
# T5 construct: gene CDC42BPG
# DMPK = system: DMPK
# DRAK1 = system: T6, DRAK1
# T6 construct: gene STK17A
# DRAK2 = system: T7, DRAK2
# T7 construct: gene STK17B
# DYRK1A = system: DYRK1A
# DYRK1B = system: DYRK1B
# DYRK2 = system: DYRK2
# EGFR = system: EGFR
# EIF2AK1 = system: EIF2AK1
# EPHA1 = system: EPHA1
# EPHA2 = system: EPHA2
# EPHA3 = system: EPHA3
# [1] = concentration: 1 μM, replicates: in singlicate
# 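Note: KINOMEscan kinase panel screen.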
smiles,measurement,setting,value
COc1cccc(-c2cc(-c3c[nH]nc3-c3ccccn3)ccn2)c1 [GW680338],%Inh,DAPK2; [1],22%
same,%Inh,DAPK3; [1],23%
same,%Inh,DCAMKL1; [1],13%
same,%Inh,DCAMKL2; [1],0%
same,%Inh,DCAMKL3; [1],0%
same,%Inh,DDR1; [1],3%
same,%Inh,DDR2; [1],37%
same,%Inh,DLK; [1],28%
same,%Inh,DMPK2; [1],6%
same,%Inh,DMPK; [1],0%
same,%Inh,DRAK1; [1],0%
same,%Inh,DRAK2; [1],2%
same,%Inh,DYRK1A; [1],13%
same,%Inh,DYRK1B; [1],14%
same,%Inh,DYRK2; [1],1%
same,%Inh,EGFR; [1],31%
same,%Inh,EIF2AK1; [1],2%
same,%Inh,EPHA1; [1],0%
same,%Inh,EPHA2; [1],0%
same,%Inh,EPHA3; [1],11%
Cc1c(O)cccc1Nc1ccnc2ccc(C(F)(F)F)cc12.Cl [GW466413],%Inh,DAPK2; [1],0%
same,%Inh,DAPK3; [1],0%
same,%Inh,DCAMKL1; [1],0%
same,%Inh,DCAMKL2; [1],0%
same,%Inh,DCAMKL3; [1],0%
same,%Inh,DDR1; [1],16%
same,%Inh,DDR2; [1],24%
same,%Inh,DLK; [1],43%
same,%Inh,DMPK2; [1],0%
same,%Inh,DMPK; [1],0%
same,%Inh,DRAK1; [1],14%
same,%Inh,DRAK2; [1],0%
same,%Inh,DYRK1A; [1],29%
same,%Inh,DYRK1B; [1],0%
same,%Inh,DYRK2; [1],0%
same,%Inh,EGFR; [1],28%
same,%Inh,EIF2AK1; [1],0%
same,%Inh,EPHA1; [1],77%
same,%Inh,EPHA2; [1],11%
same,%Inh,EPHA3; [1],3%
COc1cccc(NC(=O)NC2CCN(c3ccnc(Nc4ccc(F)cc4)n3)C2)c1 (stereo not shown) [GSK1379721],%Inh,DAPK2; [1],0%
same,%Inh,DAPK3; [1],2%
same,%Inh,DCAMKL1; [1],11%
same,%Inh,DCAMKL2; [1],2%
same,%Inh,DCAMKL3; [1],0%
same,%Inh,DDR1; [1],17%
same,%Inh,DDR2; [1],38%
same,%Inh,DLK; [1],0%
same,%Inh,DMPK2; [1],13%
same,%Inh,DMPK; [1],0%
same,%Inh,DRAK1; [1],0%
same,%Inh,DRAK2; [1],0%
same,%Inh,DYRK1A; [1],0%
same,%Inh,DYRK1B; [1],30%
same,%Inh,DYRK2; [1],26%
same,%Inh,EGFR; [1],17%
same,%Inh,EIF2AK1; [1],0%
same,%Inh,EPHA1; [1],12%
same,%Inh,EPHA2; [1],0%
same,%Inh,EPHA3; [1],0%
Cc1cccc(-c2nc(Nc3cccc(C(N)=O)c3)c3ccccc3n2)n1 [GW876019],%Inh,DAPK2; [1],0%
same,%Inh,DAPK3; [1],17%
same,%Inh,DCAMKL1; [1],36%
same,%Inh,DCAMKL2; [1],0%
same,%Inh,DCAMKL3; [1],29%
same,%Inh,DDR1; [1],29%
same,%Inh,DDR2; [1],8%
same,%Inh,DLK; [1],0%
same,%Inh,DMPK2; [1],0%
same,%Inh,DMPK; [1],0%
same,%Inh,DRAK1; [1],8%
same,%Inh,DRAK2; [1],28%
same,%Inh,DYRK1A; [1],6%
same,%Inh,DYRK1B; [1],65%
same,%Inh,DYRK2; [1],34%
same,%Inh,EGFR; [1],15%
same,%Inh,EIF2AK1; [1],0%
same,%Inh,EPHA1; [1],57%
same,%Inh,EPHA2; [1],32%
same,%Inh,EPHA3; [1],0%
COc1ccccc1-c1ccc2c(NC(=O)C3CC3)n[nH]c2n1 [SB-711239],%Inh,DAPK2; [1],11%
same,%Inh,DAPK3; [1],3%
same,%Inh,DCAMKL1; [1],0%
same,%Inh,DCAMKL2; [1],3%
same,%Inh,DCAMKL3; [1],0%
same,%Inh,DDR1; [1],10%
same,%Inh,DDR2; [1],22%
same,%Inh,DLK; [1],5%
same,%Inh,DMPK2; [1],0%
same,%Inh,DMPK; [1],1%
same,%Inh,DRAK1; [1],5%
same,%Inh,DRAK2; [1],0%
same,%Inh,DYRK1A; [1],12%
same,%Inh,DYRK1B; [1],16%
same,%Inh,DYRK2; [1],2%
same,%Inh,EGFR; [1],2%
same,%Inh,EIF2AK1; [1],0%
same,%Inh,EPHA1; [1],0%
same,%Inh,EPHA2; [1],18%
same,%Inh,EPHA3; [1],0%
Cc1ccc(NC(=O)Nc2cccc(C(F)(F)F)c2)cc1 [GSK955403],%Inh,DAPK2; 1 µM,3%
same,%Inh,DAPK3; 1 µM,24%
same,%Inh,DCAMKL1; 1 µM,0%
same,%Inh,DCAMKL2; 1 µM,0%
same,%Inh,DCAMKL3; 1 µM,13%
same,%Inh,DDR1; 1 µM,43%
same,%Inh,DDR2; 1 µM,65%
same,%Inh,DLK; 1 µM,0%
same,%Inh,DMPK2; 1 µM,0%
same,%Inh,DMPK; 1 µM,0%
same,%Inh,DRAK1; 1 µM,15%
same,%Inh,DRAK2; 1 µM,0%
same,%Inh,DYRK1A; 1 µM,0%
same,%Inh,DYRK1B; 1 µM,0%
same,%Inh,DYRK2; 1 µM,0%
same,%Inh,EGFR; 1 µM,0%
same,%Inh,EIF2AK1; 1 µM,0%
same,%Inh,EPHA1; 1 µM,17%
same,%Inh,EPHA2; 1 µM,0%
same,%Inh,EPHA3; 1 µM,0%
O=C(Nc1n[nH]c2cc(-c3cccc(F)c3F)ccc12)C1CC1 [SB-733894],%Inh,DAPK2; [1],24%
same,%Inh,DAPK3; [1],35%
same,%Inh,DCAMKL1; [1],21%
same,%Inh,DCAMKL2; [1],0%
same,%Inh,DCAMKL3; [1],0%
same,%Inh,DDR1; [1],0%
same,%Inh,DDR2; [1],0%
same,%Inh,DLK; [1],0%
same,%Inh,DMPK2; [1],0%
same,%Inh,DMPK; [1],0%
same,%Inh,DRAK1; [1],0%
same,%Inh,DRAK2; [1],0%
same,%Inh,DYRK1A; [1],2%
same,%Inh,DYRK1B; [1],0%
same,%Inh,DYRK2; [1],14%
same,%Inh,EGFR; [1],12%
same,%Inh,EIF2AK1; [1],23%
same,%Inh,EPHA1; [1],13%
same,%Inh,EPHA2; [1],16%
same,%Inh,EPHA3; [1],18%
COc1ccccc1CNC(=O)c1cc(C(=O)c2ccccc2C)c[nH]1 [GSK364507],%Inh,DAPK2; [1],0%
same,%Inh,DAPK3; [1],17%
same,%Inh,DCAMKL1; [1],16%
same,%Inh,DCAMKL2; [1],16%
same,%Inh,DCAMKL3; [1],4%
same,%Inh,DDR1; [1],11%
same,%Inh,DDR2; [1],0%
same,%Inh,DLK; [1],15%
same,%Inh,DMPK2; [1],5%
same,%Inh,DMPK; [1],0%
same,%Inh,DRAK1; [1],1%
same,%Inh,DRAK2; [1],12%
same,%Inh,DYRK1A; [1],17%
same,%Inh,DYRK1B; [1],19%
same,%Inh,DYRK2; [1],0%
same,%Inh,EGFR; [1],36%
same,%Inh,EIF2AK1; [1],0%
same,%Inh,EPHA1; [1],25%
same,%Inh,EPHA2; [1],13%
same,%Inh,EPHA3; [1],0%
COc1ccc(Nc2nccc(NCCNC(=O)Nc3ccccc3F)n2)cc1 [GSK1379901],%Inh,DAPK2; [1],0%
same,%Inh,DAPK3; [1],8%
same,%Inh,DCAMKL1; [1],15%
same,%Inh,DCAMKL2; [1],0%
same,%Inh,DCAMKL3; [1],8%
same,%Inh,DDR1; [1],11%
same,%Inh,DDR2; [1],0%
same,%Inh,DLK; [1],0%
same,%Inh,DMPK2; [1],0%
same,%Inh,DMPK; [1],0%
same,%Inh,DRAK1; [1],2%
same,%Inh,DRAK2; [1],0%
same,%Inh,DYRK1A; [1],19%
same,%Inh,DYRK1B; [1],0%
same,%Inh,DYRK2; [1],6%
same,%Inh,EGFR; [1],20%
same,%Inh,EIF2AK1; [1],10%
same,%Inh,EPHA1; [1],33%
same,%Inh,EPHA2; [1],25%
same,%Inh,EPHA3; [1],0%
CC(C)(C)c1ccc(C(=O)Nc2cn3cc(-c4cccnc4)ccc3n2)cc1,%Inh,DAPK2; [1],13%
same,%Inh,DAPK3; [1],8%
same,%Inh,DCAMKL1; [1],45%
same,%Inh,DCAMKL2; [1],12%
same,%Inh,DCAMKL3; [1],25%
same,%Inh,DDR1; [1],24%
same,%Inh,DDR2; [1],0%
same,%Inh,DLK; [1],0%
same,%Inh,DMPK2; [1],17%
same,%Inh,DMPK; [1],5%
same,%Inh,DRAK1; [1],10%
same,%Inh,DRAK2; [1],5%
same,%Inh,DYRK1A; [1],42%
same,%Inh,DYRK1B; [1],65%
same,%Inh,DYRK2; [1],51%
same,%Inh,EGFR; [1],17%
same,%Inh,EIF2AK1; [1],3%
same,%Inh,EPHA1; [1],12%
same,%Inh,EPHA2; [1],12%
same,%Inh,EPHA3; [1],9%
O=C(Nc1n[nH]c2nc(-c3nccs3)c(Br)cc12)C1CC1 [SB-742251],%Inh,DAPK2; [1],0%
same,%Inh,DAPK3; [1],6%
same,%Inh,DCAMKL1; [1],4%
same,%Inh,DCAMKL2; [1],0%
same,%Inh,DCAMKL3; [1],0%
same,%Inh,DDR1; [1],0%
same,%Inh,DDR2; [1],26%
same,%Inh,DLK; [1],34%
same,%Inh,DMPK2; [1],0%
same,%Inh,DMPK; [1],0%
same,%Inh,DRAK1; [1],0%
same,%Inh,DRAK2; [1],0%
same,%Inh,DYRK1A; [1],30%
same,%Inh,DYRK1B; [1],0%
same,%Inh,DYRK2; [1],36%
same,%Inh,EGFR; [1],0%
same,%Inh,EIF2AK1; [1],1%
same,%Inh,EPHA1; [1],0%
same,%Inh,EPHA2; [1],0%
same,%Inh,EPHA3; [1],0%
